# Only some compounds are listed: those with a hit (about 7.5% of all), similar ones and a draw of the others.
# ELG1 genotoxic: qHTS screen for small molecules that induce genotoxicity in human embryonic kidney (HEK293T) cells expressing luciferase-tagged ELG1. HEK293T ELG1-luciferase reporter, luminescence, 16 h. Potency, µM (titrated, usually from 46 µM), hits mostly activators. 330,000 compounds, 1.3% hits. AID 504466, 2011; further: nearly all actives have a fitted effect of over 60% in size
#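 Genotoxic stress is detected as increased luminescence from luciferase-tagged ELG1 in HEK293T cells, measured with ONE-Glo after a 16 hr treatment at 37 °C.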
# SMN2 splice up: qHTS Assay for Enhancers of SMN2 Splice Variant Expression. AID 1458, 2008. 210,000 compounds, 2.8% hits. Potency, µM (top dose mostly 46.1 µM), actives largely listed as activators. HEK293 SMN2-luciferase splicing reporter, luminescence, 30-36 h; further: nearly all actives have a fitted effect of over 55% in size
#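 qHTS luciferase splicing reporter: luminescence rises when SMN2 exon 7 is included in transfected HEK293 cells. Compound exposure lasted 30-36 h at 37C, with 4.5 mM final sodium butyrate as control, followed by a ONE-Glo read.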
# FLuc modulator: qHTS profiling assay for firefly luciferase inhibitor/activator using purifed enzyme and Km concentrations of substrates (counterscreen for miR-21 project). purified FLuc, Km substrates, luminescence inhibition. AID 588342, 2011. 360,000 compounds, 6.9% hits. Potency, µM (titrated, usually from 57.5 µM), hits mostly inhibitors; further: nearly all actives have a fitted effect of over 55% in size
# Target sequence (P08659 whole entry, looked up): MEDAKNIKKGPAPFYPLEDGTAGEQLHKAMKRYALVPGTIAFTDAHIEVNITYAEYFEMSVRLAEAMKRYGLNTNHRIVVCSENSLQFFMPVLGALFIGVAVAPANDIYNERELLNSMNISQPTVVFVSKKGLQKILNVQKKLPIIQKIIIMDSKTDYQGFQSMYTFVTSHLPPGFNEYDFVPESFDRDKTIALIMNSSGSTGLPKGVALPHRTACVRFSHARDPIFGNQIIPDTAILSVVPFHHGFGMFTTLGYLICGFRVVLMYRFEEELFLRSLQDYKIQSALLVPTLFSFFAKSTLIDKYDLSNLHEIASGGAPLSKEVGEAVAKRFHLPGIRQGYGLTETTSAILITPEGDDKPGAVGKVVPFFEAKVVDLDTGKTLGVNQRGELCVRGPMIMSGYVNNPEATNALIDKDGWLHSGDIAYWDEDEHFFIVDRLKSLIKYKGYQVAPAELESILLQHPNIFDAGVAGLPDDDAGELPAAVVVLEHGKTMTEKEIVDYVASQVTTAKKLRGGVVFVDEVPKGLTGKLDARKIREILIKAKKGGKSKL
#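 Purified P. pyralis luciferase (10nM final) with 10uM D-luciferin and 10uM ATP (Km levels) in 50mM Tris acetate pH 7.5, 10mM Mg acetate, 0.01% Tween-20, 0.05% BSA; qHTS 6-point titration, ~60 µM downward; luminescence read.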
# Rab9 promoter act: qHTS Assay for Rab9 Promoter Activators; Potency, µM (titrated, usually from 9.22 µM), actives largely listed as activators; AID 485297, 2010; Huh7 Rab9 promoter-luciferase reporter, luminescence, 24 h; 320,000 compounds, 2.8% hits; further: nearly all actives have a fitted effect of over 60% in size
#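 Huh7 reporter line, Rab9 promoter upstream of luciferase. Compound exposure 24 h at 37 °C in reduced-serum medium with 10% FBS. Read-out: luminescence.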
# NPC1 prom act: qHTS Assay for NPC1 Promoter Activators; Huh7 NPC1 promoter luciferase reporter, 24 h; Potency, µM (doses to about 9.22 µM), usual class: activators; AID 485313, 2010; 320,000 compounds, 2.4% hits; further: nearly all actives have a fitted effect of over 60% in size
#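 Stably transfected Huh7 (NPC1 promoter→luciferase), 1500 cells/well in Opti-MEM + 10% FBS, 2 h settle, then compound 24 h at 37 °C. Luminescence after 10 min with Amplite reagent.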
# A number is an active result; - = inactive; ? = inconclusive; . = no result shown; [ ] = dose if it differs, or a comment. The call rests on the fitted dose curve; in most records, active means well fitted curve in the direction sought with a large enough effect; inconclusive means small, poorly fitted or top-dose-only effect, or another doubt; inactive means no such curve, though single readings can be large; an effect the other way counts as inactive or inconclusive.
SMILES,ELG1 genotoxic,SMN2 splice up,FLuc modulator,Rab9 promoter act,NPC1 prom act
O=C(CN(Cc1ccco1)C(=O)CNS(=O)(=O)c1ccccc1)NCc1ccc(F)cc1,18µM,-,-,-,-
CC(C)(C)c1ccc(C(=O)NCCOc2ccccc2)cc1,0.73µM,.,0.34µM,?,0.32µM
CN(CC(=O)Nc1ccc(F)cc1[N+](=O)[O-])C1CCS(=O)(=O)C1 (stereo not drawn),-,.,.,.,.
COC(=O)c1cc2c(s1)-c1ccc(OC)cc1CC2,?,.,9.53µM,?,-
Cc1ccc(N=Nc2c(C)[nH]n(-c3ccccc3)c2=O)cc1Br,-,.,-,-,-
CC(=O)Nc1ccc(S(=O)(=O)NCCc2cn3nc(C)c(C)nc3n2)cc1,-[9.26 µM],.,-,-,-
CCOc1ccc(CCNC(=O)Cn2nnc(-c3ccc(OC)c(OC)c3)n2)cc1OCC,.,-,-,.,.
O=C(Nc1ccc2c(c1)OCO2)C(c1ccc(Cl)cc1)N1CCC2(CC1)OCCO2 (stereo not drawn),-,-,-,-,-
Cc1ccccc1CNS(=O)(=O)c1c(C(=O)N2CCCCC2)c(C)n(C)c1C,-[9.26 µM],.,-,-,-
Clc1ccc(/C=C/c2ncc[nH]2)c(Cl)c1,?,.,2.39µM,2.82µM,2.82µM
CSc1ccccc1C(=O)Nc1ncc(C)s1,-,-,?,-,-
CCOc1ccccc1N1CSC2=C(C#N)C(c3c(OC)ccc4ccccc34)CC(=O)N2C1 (stereo not drawn),-,-,7.6µM,-,-
CCOC(=O)CN1C(=O)S/C(=C/c2ccc(C)o2)C1=O,-,.,-,-,-
O=C(/C=C\Nc1ccc(Cl)cn1)c1ccc(Br)cc1,?,11.2µM,?,2.51µM,2µM
Cc1nnc(SCc2nnc(-c3ccccc3Br)o2)n1-c1ccccc1,-,-,-,-,-
COc1ccc(C2=NN(C(=O)c3ccco3)C(c3ccco3)C2)cc1OC (stereo not drawn),-,.,15µM,-,-
COc1ccc(/C=C2\SC(=S)NC2=O)cc1OS(=O)(=O)c1ccc(NC(C)=O)cc1,-,-,26.9µM,-,-
O=C(CN1C(=O)S/C(=C\c2cccs2)C1=O)Nc1ccc(C(=O)O)c(O)c1,-,.,24µM,-,-
O=C1COc2ccc(-c3cc(-c4ccccc4)c4c(n3)-c3cc(Cl)ccc3OC4)cc2N1,.,-,-,.,.
O=C(N/N=C/c1ccc(OCc2ccccc2)cc1)c1cccs1,-,-,-,?,?
Cc1cccc(Cn2c(CN3CCCC(C)C3)nc3c2c(=O)n(C)c(=O)n3C)c1 (stereo not drawn),.,-,-,.,.
CC1CCc2c(sc(/N=C/c3cccnc3)c2C(N)=O)C1 (stereo not drawn),-,.,23.9µM,-,-
O=C(CSc1cnc2ccccc2n1)c1ccc(F)cc1,?,11.2µM,4.78µM,3.16µM,3.16µM
Fc1ccccc1CSCc1nc2ccccc2[nH]1,?,10µM,17µM,2.8µM,4µM
Cc1ccc(N=C2NC(=O)/C(=C/c3cccn3C)S2)cc1C,-,.,?,?,-
SMILES,ELG1 genotoxic,SMN2 splice up,FLuc modulator,Rab9 promoter act,NPC1 prom act
COc1ccc(/C=N\Nc2ncc(F)c(N3CCOCC3)n2)cc1OC,-,.,10.7µM,-,-
Cc1ccc(C)c(OCC(=O)N/N=C\c2cccn2C)c1,-,-,-,-,-
N#CCOC(=O)c1c2c(nc3ccccc13)CCC2,-,-,-,-,-
CC(=O)c1ccccc1OC(=O)CCN1C(=O)c2ccccc2C1=O,-,-,-,-,-
O=C(O)CSc1ccc(N=C=S)cc1,.,-[9.22 µM],.,.,.
O=C(O)Cc1sc(N/N=C\c2ccncc2)nc1-c1ccccc1,-,.,15µM,-,-
COc1cc(-c2nc3ccc(C)cn3c2Nc2ccc3c(c2)OCCO3)ccc1O,-,?,21.3µM,-,-
CCOc1ccc2nc(NC(=O)CSc3nc(SC)ns3)sc2c1,-,?,24µM,?,-
COc1ccc(-c2nc(C)c(CCNC(=O)c3ccco3)s2)cc1,.,.,27µM,.,.
N#Cc1c(-n2cccc2/C=N/O)sc2c1CCCC2,-,-,-,-,-

# Screening results from PubChem.
